Experiment [1] concerns Aerobactin synthetase IucA (Klebsiella pneumoniae). The experiment is described as follows: IucA aerobactin synthetase inhibitors, biochemical, Tocris library, absorbance (AID 1345561; call rule not given here;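 further: 100% = enzyme without compound and 0% = no enzyme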). The following applies: purified IucA enzyme assay, absorbance (OD) read-out; stronger effect = lower value;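 tested at 8 µM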.
Experiment [2] can be described thus: sensitizers of A549 cells to miR-34 induction, primary screen, imaging, A549 dox-inducible miR-34, nuclei and caspase counts (AID 1347080). The settings on record: A549 miR-34 inducible, Hoechst nuclei count, 48 h.
A short description of experiment [3]: viability rescue of complex I mutant cybrids, primary screen, cell-based, galactose medium, ATP luminescence (AID 1645843;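 active means z-score of at least 1.8 in each of two replicates, scored against plate mean and spread of sample wells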;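 further: positive z means more ATP and so rescue of galactose-driven cybrid death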). The following applies: complex I mutant cybrid cells, 72 h, stronger effect = higher value.
[4] abbreviates: stronger effect = lower value, cell number ratio, induced over uninduced.
[5] abbreviates: measured here: relative caspase fold change +Dox/-Dox.
Setting [6] is: measured here: total cells with miR-34 induction, stronger effect = lower value.
The mark [7] stands for this setting: measured here: total cells without miR-34 induction.

The results in this text go back to PubChem BioAssay.

Values joined by “and” are separate entries in the source; they are usually repeats but may differ in a detail not shown here. Equal entries are not always repeated. Active and inactive are the calls of the source.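 How the source made its calls, unless noted: active means compounds whose cell count with miR-34 switched on is under 0.7 times the count with it off; inactive means the rest.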

`CCCCCCCNS(=O)(=O)c1cccc2c(Cl)cccc12`: in experiment [1], the remaining activity – broadly, the signal under treatment as a percentage of the control signal – was 95% (inactive). Besides, the results for the fold change in experiment [2] (setting [4]) and in experiment [2] (setting [5]) were 0.865 (inactive) and 0.629, respectively. In addition, the cell count was determined as 8130 in experiment [2] (setting [6]) and 9410 in experiment [2] (setting [7]). The z-score in experiment [3] was -0.5 (inactive).
In the case of `O[C@@H]1[C@H](O)[C@@H](CCl)O[C@H]1n1cnc2c(NC3CC4CCC3C4)ncnc21` (stereo partly drawn), the remaining activity in experiment [1] is 108% (inactive). In addition, the fold change in experiment [2] (setting [4]) is 0.921 (inactive); in experiment [2] (setting [5]), 1.85. For the same compound, the cell count in experiment [2] (setting [6]) is 8570; in experiment [2] (setting [7]) it was 9310. In addition, the z-score in experiment [3] is 1.96 (inactive).
Turning to `CC1(C(=O)O)NCCc2cc(O)c(O)cc21` (stereo not drawn), in experiment [1], the remaining activity is 123% (inactive). The fold change is 0.987 (inactive) in experiment [2] (setting [4]) and 0.804 in experiment [2] (setting [5]). The cell count in experiment [2] (setting [6]) was determined as 8540; in experiment [2] (setting [7]) it was 8650. In addition, the z-score in experiment [3] is -0.015 (inactive).
Take `OC[C@H]1O[C@@H](n2cnc3c(NC4CCCC4)nc(Cl)nc32)[C@H](O)[C@@H]1O`: the remaining activity in experiment [1] was 122% (inactive). The fold change was 0.891 (inactive) in experiment [2] (setting [4]) and 0.662 in experiment [2] (setting [5]). Besides, the cell count worked out at 8890 in experiment [2] (setting [6]) and 9980 in experiment [2] (setting [7]). The z-score in experiment [3] was 0.55 (inactive).
Regarding `N#Cc1ccccc1OCC(O)CNCCNC(=O)Nc1ccccc1` (stereo not drawn), the remaining activity in experiment [1] is 118% (inactive). The results for the fold change in experiment [2] (setting [4]) and in experiment [2] (setting [5]) were 0.847 (inactive) and 1.36, respectively. Further, the cell count was 8970 in experiment [2] (setting [6]) and 10600 in experiment [2] (setting [7]). The z-score in experiment [3] is -0.64 (inactive).
On to `Cc1nn(C)c2nc(NNC(=O)Nc3cc(Cl)nc(Cl)c3)cc(C(C)C)c12`, for which the remaining activity in experiment [1] was 121% (inactive). Also, the fold change was 0.867 (inactive) and 1.06 (inactive) in experiment [2] (setting [4]); 1.04 and 1.03 in experiment [2] (setting [5]). Besides, the cell count is 5060 and 4050 in experiment [2] (setting [6]); 5840 and 3820 in experiment [2] (setting [7]). Further, the z-score in experiment [3] was -0.55 (inactive).
In the case of `CCCOc1ccc(Br)cc1-c1cc(-c2ccc(Cl)cc2)[nH]c1-c1ccncc1`, in experiment [1], the remaining activity was 102% (inactive). Further, the fold change is 0.969 (inactive) in experiment [2] (setting [4]) and 1.19 in experiment [2] (setting [5]). Also, the cell count came out at 8200 in experiment [2] (setting [6]) and 8460 in experiment [2] (setting [7]). Further, the z-score in experiment [3] was 0.1 (inactive).
Turning to `CN(C)[C@@H]1CCc2[nH]c3ccc(NC(=O)c4ccc(F)cc4)cc3c2C1`, in experiment [1], the remaining activity is 77.6% (inactive). The fold change in experiment [2] (setting [4]) is 0.87 (inactive); in experiment [2] (setting [5]) it was 1.77. For the same compound, the cell count turned out to be 8840 in experiment [2] (setting [6]) and 10200 in experiment [2] (setting [7]). For the same compound, in experiment [3], the z-score was 0.495 (inactive).
As to `O=[N+]([O-])c1ccccc1S(=O)(=O)NCC1CCC(CNCC2CCc3ccccc3C2)CC1` (stereo not drawn), the remaining activity in experiment [1] was 97.1% (inactive). The fold change in experiment [2] (setting [4]) is 0.747 (inactive); in experiment [2] (setting [5]) it was 1.77. In addition, the values for the cell count in experiment [2] (setting [6]) and in experiment [2] (setting [7]) were 2050 and 2740, respectively. Moreover, the z-score in experiment [3] is -0.675 (inactive).
In the case of `O=C(c1c(O)c2ccc(Cl)cc2[nH]c1=O)C1CC1`, the remaining activity in experiment [1] was 118% (inactive). Further, the fold change in experiment [2] (setting [4]) was 0.973 (inactive); in experiment [2] (setting [5]), 1.04. In addition, the figures for the cell count in experiment [2] (setting [6]) and in experiment [2] (setting [7]) were 8250 and 8480, respectively. Also, the z-score in experiment [3] was -0.025 (inactive).
`Oc1ccc(-c2c(-c3ccccc3)nn3c(C(F)(F)F)cc(C(F)(F)F)nc23)cc1`: the remaining activity in experiment [1] was 95% (inactive). The fold change in experiment [2] (setting [4]) was 0.915 (inactive); in experiment [2] (setting [5]) it was 2.74. Further, the figures for the cell count in experiment [2] (setting [6]) and in experiment [2] (setting [7]) were 8170 and 8930, respectively. The z-score in experiment [3] is 0.225 (inactive).
Take `COc1cc(N)c(Cl)cc1C(=O)OCCCN1CCCCC1`: the remaining activity in experiment [1] is 102% (inactive). Besides, the fold change is 0.975 (inactive) in experiment [2] (setting [4]) and 0.823 in experiment [2] (setting [5]). Also, the cell count in experiment [2] (setting [6]) was 9460; in experiment [2] (setting [7]) it was 9700. Besides, the z-score in experiment [3] is 0.255 (inactive).
As to `C[C@@H]1CC2C3CCC4=CC(=O)C=CC4(C)C3(F)[C@@H](O)CC2(C)C1(O)C(=O)CO` (stereo partly drawn), the remaining activity in experiment [1] was 110% (inactive). Moreover, the fold change in experiment [2] (setting [4]) is 0.804 (inactive); in experiment [2] (setting [5]), 0.753. The cell count came out at 7230 in experiment [2] (setting [6]) and 8990 in experiment [2] (setting [7]). Further, the z-score in experiment [3] was 0.725 (inactive).
Take `CC(=O)N[C@H](Cc1c[nH]c2ccccc12)C(=O)OCc1cc(C(F)(F)F)cc(C(F)(F)F)c1`: the remaining activity in experiment [1] was 106% (inactive). Further, the fold change in experiment [2] (setting [4]) is 0.923 (inactive); in experiment [2] (setting [5]) it was 0.896. Moreover, the cell count in experiment [2] (setting [6]) is 8110; in experiment [2] (setting [7]) it was 8790. The z-score in experiment [3] is -0.035 (inactive).
Consider `O=S(=O)(NCCCCCCc1ccccc1)c1cccc2c(Cl)cccc12`, for which, in experiment [1], the remaining activity is 101% (inactive). In addition, the fold change in experiment [2] (setting [4]) is 0.934 (inactive); in experiment [2] (setting [5]), 0.599. Also, the cell count in experiment [2] (setting [6]) stood at 8620; in experiment [2] (setting [7]), 9230. Besides, the z-score in experiment [3] was -1.14 (inactive).
Consider `COc1ccccc1N1CCN(CCN2C(=O)c3ccccc3C(C)(C)C2=O)CC1`, for which the remaining activity in experiment [1] was 124% (inactive). The fold change in experiment [2] (setting [4]) was 1.04 (inactive); in experiment [2] (setting [5]) it was 1.01. Also, the values for the cell count in experiment [2] (setting [6]) and in experiment [2] (setting [7]) were 7580 and 7320, respectively. In addition, in experiment [3], the z-score is -0.455 (inactive).
For `COc1cccc(C=NC=Nc2cccc(OC)c2)c1`, the remaining activity in experiment [1] is 120% (inactive). Further, the fold change in experiment [2] (setting [4]) is 0.917 (inactive); in experiment [2] (setting [5]) it was 0.661. Also, the cell count came out at 8640 in experiment [2] (setting [6]) and 9420 in experiment [2] (setting [7]). In addition, the z-score in experiment [3] was -0.08 (inactive).
As to `O/N=C/c1ccc(-c2ccc(O)c(F)c2)c(Cl)c1O`, the remaining activity in experiment [1] was 117% (inactive). Further, the results for the fold change in experiment [2] (setting [4]) and in experiment [2] (setting [5]) were 0.891 (inactive) and 1.26, respectively. Further, the cell count in experiment [2] (setting [6]) came to 7880; in experiment [2] (setting [7]) it was 8840. Moreover, the z-score in experiment [3] was -0.63 (inactive).
Consider `Cc1nc2ccc(NC(=O)Nc3ccnc4cccnc34)cc2o1`, for which the remaining activity in experiment [1] is 111% (inactive). The values for the fold change in experiment [2] (setting [4]) and in experiment [2] (setting [5]) were 0.867 (inactive) and 0.84, respectively. For the same compound, the cell count in experiment [2] (setting [6]) was determined as 7250; in experiment [2] (setting [7]), 8360. In addition, the z-score in experiment [3] was 1.19 (inactive).
For the compound `COC(=O)[C@@H]1C2C[C@H]3c4[nH]c5ccccc5c4CCN3C[C@@H]2CC[C@@H]1O` (stereo partly drawn), in experiment [1], the remaining activity was 95.9% (inactive). The fold change in experiment [2] (setting [4]) is 0.91 (inactive); in experiment [2] (setting [5]), 2.92. Besides, the cell count in experiment [2] (setting [6]) was found to be 8430; in experiment [2] (setting [7]), 9270. Moreover, in experiment [3], the z-score was 0.315 (inactive).
Take `COc1oc(=O)c2cc(N)ccc2c1Cl`: the remaining activity in experiment [1] was 95.9% (inactive). Moreover, the fold change in experiment [2] (setting [4]) is 0.989 (inactive); in experiment [2] (setting [5]) it was 1.44. In addition, the cell count in experiment [2] (setting [6]) worked out at 8640; in experiment [2] (setting [7]), 8740. Moreover, the z-score in experiment [3] was -0.37 (inactive).
Consider `O=C(NCCCN1CCC2(CC1)OCc1ccccc12)[C@H]1CCCN1Cc1ccccc1`, for which the remaining activity in experiment [1] was 123% (inactive). The values for the fold change in experiment [2] (setting [4]) and in experiment [2] (setting [5]) were 0.953 (inactive) and 1.86, respectively. Besides, the cell count in experiment [2] (setting [6]) came to 7790; in experiment [2] (setting [7]) it was 8180. In addition, the z-score in experiment [3] is -0.88 (inactive).
For `Cc1c(NC(=O)N2CCOCC2)ccc2c1c1ccccc1n2C(C)C`, the remaining activity in experiment [1] was 122% (inactive). The results for the fold change in experiment [2] (setting [4]) and in experiment [2] (setting [5]) were 0.891 (inactive) and 1.37, respectively. The cell count in experiment [2] (setting [6]) is 8260; in experiment [2] (setting [7]), 9270. Further, the z-score in experiment [3] was 1.14 (inactive).
